# Source: PubChem BioAssay AID1053125 (Broad Institute, 2014)
# Entries with a potency or affinity are not part of this list. The source made the active and inactive calls.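 Rule for the calls: active = viability loss whose fitted half-maximal concentration is at most twice the top valid tested dose; inconclusive = flat curve with 30 to 70% loss, or poor fit; inactive = the rest.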
# Assay: HepG2 cell cytotoxicity, dose response, cytotoxicity control, ATP luminescence, cherry-pick, set 6 (AID 1053125);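 note: negative values mean loss of viability signal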
# Details: HepG2 viability, ATP luminescence (CellTiter-Glo), 72 h; series mostly up to 26 µM; activity change, negative = cytotoxicity: at the top concentration
row,Structure (SMILES),"activity change, negative = cytotoxicity"
1,Cc1cccn2c(=O)c3cc(C(=O)NCc4ccco4)c(=N)n(CCc4ccccc4)c3nc12,1.38% (inactive)
2,Cc1cccn2c(=O)c(/C=C(\C#N)C(=O)NC3CCS(=O)(=O)C3)c(N3CCC(C(N)=O)CC3)nc12 (stereo not given),-0.312% (inactive)
3,O=C(O)C1=CC[C@@H](c2ccc(Cl)cc2)N(S(=O)(=O)c2ccc(Cl)cc2)[C@H]1c1ccc(F)cc1,9.31% (inactive)
4,CCOC1=NN(c2ncc(C(F)(F)F)cc2Cl)C(=O)C1,-7.01% (inactive)
5,COCCCOc1cc(NCc2ccccc2)c2ncn(C(C)C)c2c1,5.95% (inactive)
6,COC(=O)c1cc(=O)n(Cc2ccc3c(c2)OCO3)c(=Nc2ccc(F)c(Cl)c2)s1,-1.78% (inactive)
7,[O-]/[N+](=C/c1ccccc1)c1ccccc1,18.8% (inactive)
8,Cc1oc(/N=C/c2ccc(F)cc2)c(C#N)c1C,-4.78% (inactive)
9,CC1=C(C(=O)N2CCN(c3cc(C)ccc3C)CC2)C2(CCCCC2)OC1=O,-6.7% (inactive)
10,COCCCn1c(=N)c(C(=O)NC2CCCCC2)cc2c(=O)n3ccccc3nc21,-7.84% (inactive)
11,COc1ccc(C2CC(c3cccs3)=NN2c2nc(C)c(C(C)=O)s2)cc1OC (stereo not given),-14.8% (inactive)
12,COc1cc(C(=O)OCC(C)=O)cc(NC(=O)c2ccco2)c1OC,2.34% (inactive)
13,COc1ccc(C(=O)Oc2cc(N)n(S(=O)(=O)c3ccccc3)n2)cc1,-8.75% (inactive)
14,CC(=O)Oc1ccc(C(=O)Nc2cc(C)on2)cc1,-19.6% (inactive)
15,CC(=O)NNc1cc(N2CCOCC2)nc(N2CCOCC2)n1,6.7% (inactive)
16,COc1ccc(C2C(C#N)=C(N)Oc3cc(O)ccc32)cc1Cl (stereo not given),-4.61% (inactive)
17,CC(C)OCCCn1c(=N)c(C(N)=S)cc2c(=O)n3ccccc3nc21,-3.52% (inactive)
18,COc1ccc(C(=O)c2sc3nc(-c4ccc(OC)cc4)ccc3c2N)cc1,-0.796% (inactive)

row,Structure (SMILES),"activity change, negative = cytotoxicity"
1,CC1CCN(C(=O)COc2cccc3c2CCN(Cc2ccccc2)C3=O)CC1,-18.4% (inactive)
2,O=C(O)c1ccc(N/N=C/c2ccc(-c3ccccc3Cl)o2)cc1,-1.29% (inactive)
3,Nn1c(SCC(=O)N2CCCC2)nnc1-c1cccs1,-0.141% (inactive)
4,O=C(COC(=O)c1cc(S(=O)(=O)N2CCCCC2)ccc1N1CCOCC1)c1ccccc1Cl,-11.1% (inactive)
5,CCOc1ccc2nc(NCCNC(=O)CC)c(C#N)cc2c1,5.54% (inactive)
6,CCc1nc(SCC(=O)c2ccccc2)c2ccccc2n1,-8.96% (inactive)
7,CCN(CC)c1ccc2cc(C(N)=O)c(=O)oc2c1,3.5% (inactive)
8,CC1(C)CC(=O)C2=C(C1)OC(N)=C(C#N)[C@@H]2c1ccccc1[N+](=O)[O-],-5.15% (inactive)
9,Cn1cccc1/C=N/NC(=O)c1sc2cc(Cl)ccc2c1Cl,-8.71% (inactive)
10,CCCOc1ccc(NC(=O)c2c(-c3ccccc3)noc2C)cc1,-6.96% (inactive)
11,COc1ccc(CCNC(=O)CSc2cn(Cc3cccc(C)c3)c3ccccc23)cc1OC,30.9% (inactive)
12,Clc1cccc(CN2CCN(Cc3nc(CCc4ccccc4)no3)CC2)c1,-10.7% (inactive)
13,Cc1c(Nc2c3ccccc3nc3ccccc23)c(=O)n(-c2ccccc2)n1C,-6.17% (inactive)
14,Cc1ccc(-n2nnnc2CNC(=O)C(=O)c2c[nH]c3ccccc23)cc1C,-9.06% (inactive)
15,CCNC(=O)c1cc2c(=O)n3cccc(C)c3nc2n(Cc2ccc(C)cc2)c1=N,-17.9% (inactive)
16,N=c1oc2cc(O)ccc2cc1C(=O)Nc1ccc(Br)cc1,-15.2% (inactive)
17,CCC(C)NC(=S)N1CCN(Cc2ccc3c(c2)OCO3)CC1 (stereo not given),8.46% (inactive)
